Screening results as filed in PubChem.
sPLA2-III inh: Inhibits HGIII-sPLA2 liposome hydrolysis, primary screen. Q9NZ20. QFRET BODIPY PC-A2 liposome hydrolysis, fluorescence. inhibition, % at 12.2 µM. actives 0.56% (n = 370,000);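 active = inhibition above mean plus 3 SD of compounds lying within the high and low control bounds, cut at about 19% in these data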;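 note: 0% = median of test compound wells and 100% = no enzyme DMSO wells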
proKLK7 act: activators of human kallikrein-7 zymogen | P49862 | purified proKLK7, EDANS-DABCYL substrate fluorescence; 100% is mature enzyme control, 0% vehicle | activation, % at 7 µM | actives 0.9% (n = 370,000) | AID 652039;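 active = activation above the mean of all tested compounds plus 3 SD, computed per campaign excluding outliers beyond control limits, cut at about 13% in these data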
ADAM17 inh: inhibitors of human ADAM17 | recombinant ADAM17, EDANS/DABCYL FRET peptide cleavage | actives 0.83% (n = 370,000) | inhibition, % at 6.95 µM | P78536;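 active = inhibition above the mean of compounds lying between control limits plus 3 SD, set per campaign, cut at about 8.5% in these data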;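 note: 0% = DMSO-only wells as the low control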
Target sequence (P78536 215-824 limits assumed): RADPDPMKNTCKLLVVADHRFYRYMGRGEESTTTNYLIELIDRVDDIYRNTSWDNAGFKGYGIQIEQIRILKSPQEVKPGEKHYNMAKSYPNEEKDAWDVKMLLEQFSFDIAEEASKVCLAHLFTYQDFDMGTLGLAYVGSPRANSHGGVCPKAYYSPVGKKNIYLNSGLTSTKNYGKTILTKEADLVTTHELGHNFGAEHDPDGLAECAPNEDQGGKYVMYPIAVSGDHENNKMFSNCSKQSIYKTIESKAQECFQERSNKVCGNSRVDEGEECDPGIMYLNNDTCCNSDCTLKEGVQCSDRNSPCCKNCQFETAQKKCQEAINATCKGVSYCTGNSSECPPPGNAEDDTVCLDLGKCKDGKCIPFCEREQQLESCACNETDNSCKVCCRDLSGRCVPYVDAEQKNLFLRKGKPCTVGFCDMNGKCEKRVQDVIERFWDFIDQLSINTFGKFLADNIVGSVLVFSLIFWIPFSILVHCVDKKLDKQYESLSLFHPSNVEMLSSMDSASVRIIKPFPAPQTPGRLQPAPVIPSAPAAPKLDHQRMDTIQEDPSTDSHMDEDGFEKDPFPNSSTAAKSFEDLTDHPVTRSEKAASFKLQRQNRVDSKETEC
CendR NRP1 mod: modulators of CendR peptide binding to human neuropilin-1. O14786. AID 602438. FAM-RPARPAR peptide binding to NRP-1, fluorescence polarization. actives 0.85% (n = 360,000). inhibition, % at 25 µM;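 active = inhibition or corrected inhibition above about 18%, plus a signal ratio from 0.5 to 1.5, limit read from the data, passing the limit was not always enough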
ADAM10 inh: inhibits human ADAM10 | recombinant ADAM10, EDANS/DABCYL FRET peptide cleavage, 3 h | inhibition, % at 7 µM | actives 0.62% (n = 370,000);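 active = inhibition above a per-campaign cutoff equal to the mean of compounds falling between control-based bounds plus 3 SD, cut at about 20% in these data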;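 note: 0% = DMSO wells while the 100% control is not disclosed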
KLK7 act conf: proKLK7 activation, confirmation; shares compounds with proKLK7 act; purified proKLK7, EDANS-DABCYL substrate fluorescence; scaled: vehicle 0, mature enzyme 100; activation, % at 7 µM; actives 68% (n = 3,200);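 active = activation, as change over the incubation, above the mean of all tested compounds plus 3 SD, cut at about 13% in these data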
EDANS interfere: fluorescence interference counter-screen for KLK7 activators; shares compounds with proKLK7 act; EDANS-DABCYL substrate fluorescence interference, no enzyme, 4 h; solvent 0%, active enzyme control 100%; activation, % at 7 µM; actives 80% (n = 3,200);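 active = activation above the all-compound mean plus 3 SD, ignoring values outside control-based bounds, cut at about 4.8% in these data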;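 note: value is the 4 h activation minus the activation read at time zero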
EDANS interf: counter-screen for kallikrein-7 activators: EDANS-DABCYL interference, dose response | shares compounds with proKLK7 act | EC50, µM | AID 720493 | actives 20% (n = 250) | EDANS-DABCYL peptide fluorescence interference, no enzyme;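 active = compounds that raise the fluorescence signal in this interference counterscreen, with EC50 at or below 10 µM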;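 note: intact quenched peptide substrate alone read at 355 nm excitation and 520 nm emission; signal is fluorescence gain from T0 to T4 after four hours at room temperature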
The depositor's hits bear a star; i = inactive; . = no result shown. Rows were chosen to be rich in hits. Some 3.4% of all compounds tested hit in one or more screens of this group.

SMILES	sPLA2-III inh	proKLK7 act	ADAM17 inh	CendR NRP1 mod	ADAM10 inh	KLK7 act conf	EDANS interfere	others
O=Cc1c(SCCO)nc2ccccn2c1=O	6	31*	-6	5	-8	23*	24*
CN(C(=O)CN1C(=O)c2cccc(N)c2C1=O)C1CCCCC1	-15	109*	-151	9	i	74*	76*
COc1ccccc1C(=O)Oc1ccc2c(c1)O/C(=C\c1ccncc1)C2=O	-27	15*	0	5	-12	36*	38*
CCc1c(C)c2cc(Cl)c(O)c(CN3CCCCC3)c2oc1=O	3	51*	i	6	i	69*	72*
Cc1ccc(NC(=O)c2ccc(Cl)nc2)cc1	-4	0	-3	-8	-8	.	.
Cc1cc(N2CCN(C)CC2)nc2ccc(NC(=S)N3CCN(c4ccc(Cl)cc4)CC3)cc12	1	15*	-189	-7	-435	2	3
COc1ccc(-c2oc3c4c2C(=O)OCCOC4CCC3)cc1 (stereo not given)	-3	15*	-200	15	i	7	7.8*
CCOC(=O)[C@@]12CCCC3=C1N(CCC3)C(=O)[C@H]2CC(=O)NCCc1ccccc1OC	6	1	-3	.	-12	.	.
CCOc1ccc(/C=C/C(=O)N(C)CC(=O)Nc2cccc(F)c2)cc1OCC	1	106*	-20	14	-73	-10	-10
Cc1coc2c1c(C)cc1oc(=O)c(CC(=O)N[C@H](C(=O)O)C(C)C)c(C)c12	3	23*	-264	3	i	29*	37*
CN1CCN(c2c(F)cc3c(=O)c(C(=O)O)cn4c3c2SCC4)CC1	9	98*	-173	8	i	35*	43*
CCOc1cc(C(=O)Nc2cc(OC)cc(OC)c2)ccc1OCC(=O)N1CCOCC1	-3	0	-3	12	-1	.	.
Cc1nn(CCc2nn[nH]n2)c2nc(C(F)(F)F)cc(C(F)(F)F)c12	5	30*	-265	8	i	17*	12*	EDANS interf=>70
C=C(C)Cn1c2ccc(NC(=O)NCCc3cccs3)cc2c(=O)n1C	9	26*	i	0	i	19*	9.8*	EDANS interf=>70
O=C(Nc1nc2ccccc2[nH]1)c1cccc([N+](=O)[O-])c1	11	0	-2	4	-1	.	.
CC(C)C[C@@H]1COc2cc(NCCCN3CCOCC3)ccc2S(=O)(=O)N1	18	1	-6	.	-6	.	.
O=C(Nc1ccccc1C(=O)Nc1ccccc1C(=O)NCc1ccco1)c1ccco1	-34	20*	-16	6	-25	-103	-119
COc1ccccc1C(=O)NC1CCCCN(Cc2ccc(Cl)cc2)C1=O (stereo not given)	-2	1	-1	.	0	.	.
Cc1ccc(S(=O)(=O)N(C)[C@H]2C[C@H]3c4cc(N5CCOCC5)ccc4CCN3C[C@H]2[C@H](C)O)cc1	3	1	1	.	4	.	.
COc1ccccc1N(C)S(=O)(=O)c1ccc(C(=O)NCC(C)C)cc1	5	0	-1	6	15	.	.
COc1ccc(S[C@]2(C(=O)N(C)C)CC(=O)N(c3ccc(Cl)cc3)[C@@H]2c2ccc(OC)cc2)cc1	-11	0	5	.	14	.	.
O=C(O)c1cc(N=Cc2c(O)c3ccccc3oc2=O)ccc1O	-4	150*	-33	0	-92	398*	355*
CN1C=CC2=C(C#N)C(N)C(C#N)(C#N)C(c3ccccc3)C2C1 (stereo not given)	-10	25*	-80	4	-295	33*	35*
COc1cc(NC(=S)Nc2ncccc2C)cc(OC)c1OC	1	0	-2	-1	-2	.	.
C=CCn1c(=S)[nH]c2sc3c(c2c1=O)CCC3	9	0	-6	-11	-5	.	.
SMILES	sPLA2-III inh	proKLK7 act	ADAM17 inh	CendR NRP1 mod	ADAM10 inh	KLK7 act conf	EDANS interfere	others
CC(=O)Nc1ccc(S(=O)(=O)C(C#N)c2nc3ccccc3nc2NCCCO)cc1 (stereo not given)	-3	39*	i	-47	i	53*	69*
COc1cc2cc(CN(Cc3nnnn3Cc3ccccc3)CC3CCCO3)c(=O)[nH]c2cc1OC (stereo not given)	1	41*	-307	9	i	-5	-11
FC(F)c1nc2ccccc2[nH]1	1	0	-1	-3	0	.	.
N#Cc1ccc(CC(=O)c2ccccc2)[nH]c1=O	-25	16*	-86	-15	-336	100*	98*
CCCc1cc(=O)oc2c3c(cc(OCC(=O)NCCN4CCOCC4)c12)OC(C)(C)CC3	-1	32*	i	3	i	-11	-20
CCn1nc(NC(=O)C(C)C)c2cc3cccc(C)c3nc21	14	62*	-13	17	-13	-8	-6
OC1(C#Cc2c(-c3ccsc3)oc3ccc(N4CCOCC4)cc23)CCCCC1	-12	-41	-34	4	-109	.	.
CCN1C(=O)C(CC(=O)Nc2ccc(OC)cc2)N(CCc2ccccc2)C1=S (stereo not given)	-34	0	7	-6	13	.	.
COc1ccc2oc3ccccc3c(=O)c2c1	-2	25*	-352	1	i	70*	62*
O=C(COc1ccc(S(=O)(=O)NC2CCCCC2)cc1Cl)NCC1CCCO1 (stereo not given)	-4	1	-1	0	6	.	.
COc1ccc(NC(=S)NC(=O)c2cccnc2)cc1	17	0	-1	3	6	.	.
O=C(c1ccccc1)c1ccc(OCCO)cc1	0	0	0	7	-3	.	.
Cc1ccccc1Cn1cc(COC(=O)N2CCOCC2)nn1	7	1	-8	.	-5	.	.
COc1ccc(C(=O)OCCN2CCN(C3CN(Cc4cn(Cc5ccccc5C(F)(F)F)nn4)S(=O)(=O)C3)CC2)cc1OC (stereo not given)	0	0	0	.	2	.	.
CCc1cc2c(=O)[nH]c(Cc3ccc(OC)cc3)nc2s1	-5	0	2	-10	5	.	.
S=C(NCCc1ccccc1)N1CCCC1	2	0	1	4	4	.	.
COC(=O)c1cc2c(c3c4cc(F)ccc4n(C(=O)c4ccccc4)c13)C(=O)N(C1CCCCC1)C2	6	0	-6	.	-19	.	.
O=C(Nc1ccc(Cl)cc1)Nc1ccccc1C(=O)N1CCCC1	-5	0	1	.	-2	.	.
